UBC9 SUMO inh = inhibitors of human SUMOylation (UBC9); P63279; HTRF SUMOylation assay, SAE1/SAE2 + UBC9, in vitro; inhibition, % at 35 µM; hit rate 0.36% among 290,000; in the data active = inhibition above about 50%, passing the limit was not always enough
pCIP destab = compounds decreasing mouse p/CIP protein stability. Q05BA5. F442A p/CIP-EGFP cells, EGFP fluorescence, 16 h. decrease of EGFP signal, % at 10 µM. hit rate 0.01% among 290,000;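 active = EGFP signal decrease of at least 30% at 10 µM or well 3 SD below plate mean, unless failing retest; inactive = the rest, including hits failing retest or dose response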
NadD inh = NadD (S. aureus) enzyme inhibition; hit rate 0.78% among 360,000; inhibition, % at 20 µM; purified NadD enzyme, colorimetric absorbance read-out; in the data active = inhibition above about 26%
PHOSPHO1 block = PHOSPHO1 (human) inhibition; Q8TCT1; recombinant PHOSPHO1, absorbance phosphatase assay; inhibition, % at 13.3 µM; hit rate 1.1% among 290,000; in the data active = inhibition above about 60%
NadD inh conf = confirmation of Staphylococcus aureus NadD inhibitors; shares compounds with NadD inh; inhibition, % at 20 µM; purified S. aureus NadD, colorimetric enzyme assay; hit rate 13% among 2,000; in the data active = inhibition mostly above about 42%, no sharp cut-off; inactive = mostly below about 42%
Hits are given with their value; . = inactive; / = no result shown. Compounds with a hit are over-represented: about 1.8% of the library has one in this group of screens.

SMILES | UBC9 SUMO inh | pCIP destab | NadD inh | PHOSPHO1 block | NadD inh conf
CC(C)Cn1c(-c2csc3ccccc23)n[nH]c1=S | . | . | 34 | 106 | .
COc1cc(NS(=O)(=O)c2ccc(N/C=C(\C#N)c3nc4cc(Cl)ccc4o3)cc2)nc(OC)n1 | . | . | 39 | . | .
CCCOc1ccc(/C=C/C(=O)Nc2ccc([N+](=O)[O-])cc2)cc1 | . | . | . | . | /
Cc1cccc(NCc2ccc(O)c3ncccc23)c1 | . | . | 37 | . | .
CCCn1c(SC(C)C(=O)NC2CCCC(C)C2C)n[nH]c1=O (centres undefined) | / | / | . | / | /
CCCCCCCCOC(=O)c1c(CSC(=N)N)n(C)c2cc(Br)c(OC(C)=O)cc12 | . | . | 42 | . | .
CCOc1ccc(CCN2C(=S)N([C@@H](CC(C)C)CN3CCCC3CN3C(=S)NC[C@@H]3Cc3ccc(O)cc3)C[C@@H]2Cc2ccc(O)cc2)cc1 (some centres undefined) | / | / | 37 | / | .
Cc1cc(/C=N/NC(=O)c2cc3ccccc3o2)c(C)n1C | . | . | 34.8 | . | .
O=C(O)CC/C(=C\c1cccc(NC(=O)c2ccccc2Cl)c1)c1nc2ccccc2s1 | . | . | 30.1 | . | .
O=C1CC(/C=C/c2ccc(Cl)cc2)=Nc2ccccc2N1 | . | . | 32.6 | . | .
Cc1cc(O)c(C(=O)/C=C/c2cccc([N+](=O)[O-])c2)c(=O)o1 | . | . | 35 | . | .
Cc1ccc(N(CC(=O)NC(C)C)C(=O)CCC(=O)Nc2ccccn2)c(C)c1 | / | / | . | / | /
CN1CCN(C(=S)c2ccc(-c3cc(Cl)ccc3Cl)o2)CC1 | . | . | . | . | /
O=C(Nc1nc(OCCN2CCCC2=O)cnc1/C=C\c1ccccc1)c1cc2ccccc2s1 | / | / | . | / | /
CCOC(=O)C1=C(CSc2nc(-c3ccccc3)ccc2C#N)OC(N)=C(C#N)C1c1cccnc1 (centres undefined) | . | . | 40.4 | 79.9 | .
C/C(=N\Nc1nc(-c2cc(C)ccc2C)cs1)c1cc2c(ccc3ccccc32)oc1=O | . | . | 48 | . | .
CN(c1ccccc1)c1ccc(/C=C(/CCC(=O)O)c2nc3ccccc3s2)cc1[N+](=O)[O-] | / | / | 43.1 | / | .
O=C(Nc1cccc(Cl)c1)c1csc([C@@H]2O[C@H](CO)[C@H](O)[C@H](O)[C@H]2O)n1 | / | / | . | / | /
C[C@@H]1Cn2cnc(C(=O)NCC(=O)OC(C)(C)C)c2C(=O)N1 | / | / | . | / | /
Cc1ccccc1NC(=O)c1sc2nc3c(c(-c4ccco4)c2c1N)CCCC3 | . | . | 33 | . | .
CCOc1ccc(CCN2C(=S)N([C@@H](CC(C)C)CN3CCCC3CN3C(=S)NC[C@@H]3Cc3ccc(O)cc3)C[C@@H]2CC(C)C)cc1 (some centres undefined) | / | / | 36 | / | .
NC(N)=NS(=O)(=O)c1ccc(NC(=S)NC(=O)c2sc3ccccc3c2Cl)cc1 | . | . | 43 | . | .
CNc1cc(C)c(C#N)c2nc3ccccc3n12 | . | . | . | . | /
COc1cc(OC)cc(C(=O)N2CCN(S(=O)(=O)c3ccc4c(c3)OCCO4)CC2)c1 | / | / | . | / | /
COc1cccc(C2CC(=O)N3CN(c4ccccc4F)CSC3=C2C#N)c1 (centres undefined) | . | . | . | . | /
SMILES | UBC9 SUMO inh | pCIP destab | NadD inh | PHOSPHO1 block | NadD inh conf
Fc1cccc(NC(=S)Nc2cccnc2)c1 | . | . | . | . | /
COc1ccc(C)cc1N1CC(C(=O)OCc2nc(N)nc(Nc3ccccc3C)n2)CC1=O (centres undefined) | / | / | . | / | /
CN1C=CC(=O)[C@@H](OC(=O)Nc2ccc(Br)cc2)[C@H]1c1ccccc1Br | / | / | . | / | /
COCCNc1nc2nonc2nc1N1CCC(N(C)C)C1 (centres undefined) | . | . | . | . | /
O=C(CSc1nc2c(cnn2-c2ccccc2)c(=O)[nH]1)c1ccc(Cl)cc1 | . | . | 37 | . | .
COc1ccc(-n2nnnc2SCC(=O)N2CCOCC2)cc1 | . | . | . | . | /
O=C(NCCCN1CCCC1=O)C(=O)NCC1OCCN1S(=O)(=O)c1cc(F)ccc1F (centres undefined) | / | / | . | / | /
COc1ccc(/C=N/NC(=O)c2nc(-c3ccccc3)cc(-c3ccccc3)n2)cc1O | . | . | 38 | . | .
CCN1/C(=C\C=C2\C(=O)N(C)C(=S)N2C)Sc2ccccc21 | . | . | . | . | /
CCOc1ccc2nc(Cl)c(C3CC(c4ccco4)=NN3S(=O)(=O)c3ccccc3)cc2c1 (centres undefined) | . | . | 36 | . | .

Screening data as filed in PubChem.
